Sampled rows, rich in hits. Any-hit rate of the full collection: about 2%.
NR1D1 modulator = Rev-erb alpha (human) modulation. P20393. Rev-erbα–FITC-DNA binding, fluorescence polarization, 90 min. activity, % at 10 µM. hit rate 0.79% among 370,000. AID 1259318;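 active = activity above about 14%, limit read from the data; passing the limit was not always enough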;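 also: 0% = DMSO wells with 35 nM protein and 100% = DMSO wells with 750 nM protein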
ABCB6 inh 2 = human ABCB6 transporter inhibition | Q9NP58 | K562-ABCB6 porphyrin accumulation, flow cytometry, 1 h; active compounds read low | fluorescence ratio to DMSO, % at 10 µM | hit rate 0.19% among 360,000;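 active = fluorescence ratio to DMSO below 75%, the collection mean minus 3 SD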;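 also: signal is porphyrin accumulated inside mitochondria; 100% equals median channel fluorescence of DMSO control wells; lower ratio means ABCB6 inhibition with less porphyrin fluorescence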
Target sequence (Q9NP58 whole entry, looked up): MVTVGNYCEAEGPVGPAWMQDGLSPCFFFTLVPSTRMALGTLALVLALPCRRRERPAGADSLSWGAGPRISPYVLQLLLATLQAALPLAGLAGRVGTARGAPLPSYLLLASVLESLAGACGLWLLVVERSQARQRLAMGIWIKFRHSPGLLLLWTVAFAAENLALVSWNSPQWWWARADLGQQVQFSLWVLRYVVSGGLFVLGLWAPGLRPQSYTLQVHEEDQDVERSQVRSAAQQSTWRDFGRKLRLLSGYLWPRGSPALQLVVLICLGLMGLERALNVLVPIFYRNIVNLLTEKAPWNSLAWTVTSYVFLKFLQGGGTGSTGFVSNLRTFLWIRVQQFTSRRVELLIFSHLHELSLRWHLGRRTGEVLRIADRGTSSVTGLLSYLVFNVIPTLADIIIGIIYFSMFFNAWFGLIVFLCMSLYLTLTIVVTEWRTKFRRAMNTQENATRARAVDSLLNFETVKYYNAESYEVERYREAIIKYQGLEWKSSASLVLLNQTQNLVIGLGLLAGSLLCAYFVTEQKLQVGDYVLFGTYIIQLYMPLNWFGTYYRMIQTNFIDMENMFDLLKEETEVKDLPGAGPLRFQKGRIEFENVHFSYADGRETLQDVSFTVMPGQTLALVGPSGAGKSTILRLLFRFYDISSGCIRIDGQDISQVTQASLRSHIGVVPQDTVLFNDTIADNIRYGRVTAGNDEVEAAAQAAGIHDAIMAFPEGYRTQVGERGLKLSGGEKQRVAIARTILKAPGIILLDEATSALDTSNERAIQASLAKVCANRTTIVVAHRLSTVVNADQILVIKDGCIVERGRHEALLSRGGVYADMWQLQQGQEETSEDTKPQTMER
Exocytosis inh = lytic granule exocytosis inhibition. hit rate 0.66% among 360,000. TALL-104 LAMP-1 surface exposure, flow cytometry; cells stimulated with thapsigargin and PMA. inhibition, % at 10 µM;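 active = inhibition above about 55%, limit read from the data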
PG9 binder = small molecules binding HIV-1 gp120 antibody PG9 | hit rate 0.43% among 360,000 | inhibition, % at 6.7 µM | TR-FRET gp120-PG9 antibody binding | AID 624416; in the data active = inhibition above about 8.5%
VLA-4 inh = inhibition in a human VLA-4 binding assay. P13612. AID 2557. inhibition, % (about 7 µM as worked out from the volumes in the protocol). hit rate 0.2% among 330,000. VLA-4 expressing cells, ligand binding flow cytometry; in the data active = inhibition above about 50%
VLA-4 mod pick = confirmation of allosteric modulators of human VLA-4 integrin. inhibition, % at 6.7 µM. hit rate 2% among 1,300. U937 cells, HUTS-21 LIBS mAb binding, flow cytometry; LDV ligand present at threefold Kd. AID 2813. shares compounds with VLA-4 inh; in the data active = inhibition above about 40%;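 also: 0% = ligand without compound and 100% = no ligand background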
* = called active by the depositor; / = no result shown; ! = a repeat was not active.

SMILES	NR1D1 modulator	ABCB6 inh 2	Exocytosis inh	PG9 binder	VLA-4 inh	VLA-4 mod pick
COc1ccc(C(=O)OCCCN(C)C2CN(Cc3cn(Cc4ccc([N+](=O)[O-])cc4)nn3)S(=O)(=O)C2)cc1OC (stereo not drawn)	0	/	/	/	/	/
COc1cc2c(c(OC)c1)C(c1ccncc1)CC(=O)N2 (stereo not drawn)	-4	96	-3	0	34	/
COc1ccc(OC)c(S(=O)(=O)NCC(c2ccco2)S(=O)(=O)c2ccccc2)c1 (stereo not drawn)	-3	101	1	0	76*	0
CCOC(=O)c1ccc(NC(=O)c2n[nH]c(=O)c3ccccc23)cc1	21	100	-1	-2	13	/
Cc1ccnc(SCC(=O)N2CCC(C(N)=O)CC2)n1	-4	99	0	0	51*	12
Cc1cccc(N2CCN(C(=S)Nc3ccc4nc(N5CCN(C)CC5)cc(C)c4c3)CC2)c1C	1	88	63*	-3	/	/
Cc1cc(C)nc(NS(=O)(=O)c2ccc(N)cc2)n1	-1	105	-2	-1	16	0
O=C(NC1CCCCC1)c1ccc(S(=O)(=O)NCc2ccco2)cc1	3	99	2	-1	52*	4
O=C(CN(CCc1ccccc1)S(=O)(=O)c1cccs1)N1CCOCC1	3	/	/	/	/	/
CN1C(=O)C(C)(C)c2cc(S(=O)(=O)NCCc3ccc(Cl)cc3)ccc21	-3	101	8	0	-7	-5
COc1ccc2nc(C)cc(SCC(=O)NNC(=O)COc3ccc(C)cc3)c2c1	1	91	-2	-12	15	/
Cc1cc2cc(C)c(NCCNC(=O)c3ccccc3)nc2cc1C	9	101	-2	-1	6	/
O[C@H](COc1ccccc1)CN1CCC(C(O)(c2ccccc2)c2ccccc2)CC1	7	/	/	/	/	/
CC(C)Nc1nc(NC(C)C)nc(NS(=O)(=O)c2ccc(N)cc2)n1	-4	88	0	0	9	/
CCN(CC)c1ccc(/C=C(/C#N)C(=O)NC(C)C)o1	19	95	1	-17	1	/
C[C@@H]1OC(C2CCCCC2)N(C)[C@H]2C[C@H]3c4[nH]c5c(-c6ccc7c(c6)OCO7)cccc5c4CCN3C[C@@H]12 (stereo partly drawn)	5	/	/	/	/	/
CO[C@@H]1[C@H](O)CC[C@]2(O)CN(c3ccc(F)cc3)[C@](C)([C@H](O)CC=C(C)C)[C@@H]12	4	/	/	-1	/	/
CN(Cc1cnc2nc(N)nc(N)c2n1)c1ccc(C(=O)N[C@@H](CCC(=O)O)C(=O)O)cc1	4	103	-5	0	55*!	-2
O=C1Nc2ccc(Br)cc2/C1=C/C(=O)c1ccc2c(c1)OCO2	-5	99	40	0	1	/
Cc1cc2cc3c(cc2nc1SCC(=O)N1CCCC1)OCCO3	-1	105	-6	0	/	/
C#Cc1cccc(OCC(C)CN2CCC(C(O)(c3ccccc3)c3ccccc3)CC2)c1 (stereo not drawn)	-10	/	/	/	/	/
COC(=O)[C@]1(Cc2ccccc2)N[C@H](CN(C)C(=O)NC(C)C)[C@@H]2C(=O)N(Cc3ccccc3)C(=O)[C@@H]21	2	100	1	1	-7	/
Cc1cc[n+](CC[n+]2ccc(C)cc2)cc1	-2	98	-3	1	-4	/
O=C(NCCc1ccccc1F)C1CCC(=O)N(Cc2ccccc2F)C1 (stereo not drawn)	-2	97	-5	0	13	/
NC(=O)CSc1nc2c(sc(=S)n2-c2ccccc2)c(=O)[nH]1	1	97	-4	0	14	/
SMILES	NR1D1 modulator	ABCB6 inh 2	Exocytosis inh	PG9 binder	VLA-4 inh	VLA-4 mod pick
COC(=O)[C@]12C[C@H](CC(=O)N3CCCC3)C(=O)N(Cc3ccccc3)C1=C[C@H](C(C)(C)C)O[C@@H]2C	-8	/	/	-1	/	/
COc1ccccc1C1CCN(Cc2ccc(Cl)cc2Cl)CC1	1	97	-13	-3	-3	/
C=C(C(=O)Oc1ccccc1C(C)(C)C)c1ccccc1	/	/	/	/	55*	/
O=C(Cc1ccccc1)Nc1cccc(N2C(=O)C=CC2=O)c1	-2	109	33	1	60*	36
NS(=O)(=O)c1ccc(CNC(=O)C(Cc2ccccc2)NS(=O)(=O)c2ccccc2F)cc1 (stereo not drawn)	6	97	19	-2	43	-9
Cc1nn(CCC(=O)NNC(=O)Nc2ccccc2)c(C)c1[N+](=O)[O-]	-1	/	/	/	/	/
COc1cc2c(cc1OC)C(c1ccc(OC)c(OC)c1OC)CC(=O)N2 (stereo not drawn)	0	99	6	-2	0	1
NC(=O)CC(NC(=O)c1cccc(Br)c1)c1ccc(N2CCC(N3CCCCC3)CC2)c([N+](=O)[O-])c1 (stereo not drawn)	-1	95	3	0	56*	5
C#CCN1CC(N(C)CCOC(=O)c2ccc(C(C)(C)C)cc2)CS1(=O)=O (stereo not drawn)	1	/	/	/	/	/
CCOC(=O)CNC(=O)c1ccc2[nH]c3ccccc3c2c1	-4	102	1	1	44	-5
COP(=O)(CC(=O)C(Cc1ccccc1)NC(=O)OC(C)(C)C)OC (stereo not drawn)	-1	/	/	/	/	/
COC(=O)c1c(C(=O)OC)c(-c2ccc(F)cc2)n2c1CS(=O)(=O)C2	7	98	2	-1	41	-13
Cn1nnnc1SCC(=O)N1CCN(S(=O)(=O)c2ccccc2)CC1	-6	97	18	0	51*	5
Cc1ccc(S(=O)(=O)Nc2ccc(C(=O)NCc3cccnc3)cc2)cc1	-4	94	-3	-2	-3	/
CCCOc1ccc(-c2cc(C(=O)NCC3CCCO3)c3ccccc3n2)cc1 (stereo not drawn)	5	97	-3	-1	43	-5
CCCC[C@@H]1C=C(C(=O)O)[C@H](c2ccc(C)cc2)N1S(=O)(=O)c1ccc(C)cc1	6	105	-3	-1	53*	-2
CCN(C(=O)COC(=O)c1ccc(Sc2ncn[nH]2)c([N+](=O)[O-])c1)c1ccccc1C	-4	/	/	/	/	/
Cc1nnc2sc(-c3ccc(NC(=O)CSc4ccc(Cl)cc4)cc3)nn12	-4	95	3	0	2	/
Brc1ccc(-c2nn3c(-c4ccccc4)nnc3s2)o1	5	/	/	/	/	/
COC(=O)C1=C(C)N(C)C(=NCc2ccc(C(F)(F)F)cc2)NC1c1ccc(Cl)cc1 (stereo not drawn)	-8	/	/	-1	/	/
CC(=O)Nc1ccc(/C=C(\C#N)C(=O)NCc2ccccc2)cc1	3	103	0	0	7	/
